Common to all, as to experiment: DAPPL (digital affinity profiling via proximity ligation, sequencing); 10 mM Tris-HCl pH 7.5, 50 mM NaCl, 1 mM DTT, 4% glycerol, room temperature, 30 min; GST-TFs on glutathione beads, 16-mer random dsDNA library, 0.1% formaldehyde crosslink after washing; high values mean tight binding
The target of one experiment is T1, FEV (Homo sapiens, UniProt Q99581 1-238).
T1 sequence: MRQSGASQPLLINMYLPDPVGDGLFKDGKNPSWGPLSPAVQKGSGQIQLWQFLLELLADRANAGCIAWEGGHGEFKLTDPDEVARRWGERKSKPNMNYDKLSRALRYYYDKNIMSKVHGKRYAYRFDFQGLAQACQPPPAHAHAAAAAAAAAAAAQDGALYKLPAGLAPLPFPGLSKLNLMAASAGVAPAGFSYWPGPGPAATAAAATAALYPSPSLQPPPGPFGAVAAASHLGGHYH
As to conditions: protein: recombinant; tags: N-terminal GST; dsDNA, one strand shown. In a few lines:
(§1)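 In yeast, human transcription factors were expressed with a GST fusion, then pulled down on glutathione beads and given DNA barcodes. Pooled with a tag-only sample, they were exposed to 200 nmole of a 16-mer random double-stranded DNA library (Tris/NaCl/DTT/glycerol buffer, room temperature, 30 min), washed, crosslinked with 0.1% formaldehyde, proximity-ligated using BsaI/T4 ligase for 1 h at 37 °C, PCR-amplified and read on an Illumina NextSeq500. Each hexamer's frequency of reads for a factor, divided by the matching frequency for the tag-only sample, gives the binding signal.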

In a further experiment the target is ETV5 (Homo sapiens, UniProt P41161 1-510). To be noted: protein: recombinant; tags: N-terminal GST; dsDNA, one strand shown. The procedure, abridged: as §1
Chain of ETV5 (P41161 whole entry): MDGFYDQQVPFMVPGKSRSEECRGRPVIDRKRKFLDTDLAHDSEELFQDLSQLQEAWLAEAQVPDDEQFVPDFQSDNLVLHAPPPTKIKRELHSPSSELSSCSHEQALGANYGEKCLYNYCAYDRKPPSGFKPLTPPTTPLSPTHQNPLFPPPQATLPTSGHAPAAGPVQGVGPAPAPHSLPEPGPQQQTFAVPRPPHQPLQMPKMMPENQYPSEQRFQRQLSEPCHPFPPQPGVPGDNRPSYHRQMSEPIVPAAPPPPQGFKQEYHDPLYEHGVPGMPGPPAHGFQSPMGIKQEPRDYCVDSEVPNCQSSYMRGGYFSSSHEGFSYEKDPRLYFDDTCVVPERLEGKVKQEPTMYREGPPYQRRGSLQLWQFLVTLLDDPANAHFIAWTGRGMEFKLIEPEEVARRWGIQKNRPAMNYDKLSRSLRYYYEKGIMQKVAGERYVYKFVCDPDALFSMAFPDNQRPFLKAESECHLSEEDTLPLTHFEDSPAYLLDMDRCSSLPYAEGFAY
The next experiment has as its target HSF1 (Homo sapiens, UniProt Q00613 1-529). To be noted: protein: recombinant; tags: N-terminal GST; chain copies: 3; dsDNA, one strand shown. The procedure, abridged:
as §1

The next experiment addresses T2, SPIC (Homo sapiens, UniProt Q8N5J4 1-248).
T2 sequence: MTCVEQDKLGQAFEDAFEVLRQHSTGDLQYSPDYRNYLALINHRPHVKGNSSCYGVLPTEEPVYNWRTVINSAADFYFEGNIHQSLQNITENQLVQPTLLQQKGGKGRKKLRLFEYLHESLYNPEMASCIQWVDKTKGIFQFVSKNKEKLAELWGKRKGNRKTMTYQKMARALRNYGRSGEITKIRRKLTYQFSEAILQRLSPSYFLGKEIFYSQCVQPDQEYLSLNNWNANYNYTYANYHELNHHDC
As to conditions: protein: recombinant; tags: N-terminal GST; dsDNA, one strand shown. The procedure, abridged: as §1

A further experiment has as its target ELF4 (Homo sapiens, UniProt Q99607 1-663). As to conditions: protein: recombinant; tags: N-terminal GST; dsDNA, one strand shown. In a few lines:
as §1

The next experiment deals with T3, ELK4 (Homo sapiens, UniProt P28324-2 1-405).
T3 sequence: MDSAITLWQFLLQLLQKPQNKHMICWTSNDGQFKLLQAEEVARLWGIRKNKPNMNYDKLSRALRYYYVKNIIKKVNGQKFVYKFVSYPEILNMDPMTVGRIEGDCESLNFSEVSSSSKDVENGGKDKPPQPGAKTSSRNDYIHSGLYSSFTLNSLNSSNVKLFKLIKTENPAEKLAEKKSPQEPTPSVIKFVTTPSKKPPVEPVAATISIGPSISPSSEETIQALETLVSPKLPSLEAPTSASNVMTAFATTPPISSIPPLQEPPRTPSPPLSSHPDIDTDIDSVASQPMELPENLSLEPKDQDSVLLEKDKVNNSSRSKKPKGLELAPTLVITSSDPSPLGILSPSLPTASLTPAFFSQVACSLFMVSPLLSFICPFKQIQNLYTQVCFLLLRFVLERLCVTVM
As to conditions: protein: recombinant; tags: N-terminal GST; dsDNA, one strand shown. The procedure, abridged:
as §1

The next experiment has as its target T4, ETV2 (Homo sapiens, UniProt O00321 1-342).
T4 sequence: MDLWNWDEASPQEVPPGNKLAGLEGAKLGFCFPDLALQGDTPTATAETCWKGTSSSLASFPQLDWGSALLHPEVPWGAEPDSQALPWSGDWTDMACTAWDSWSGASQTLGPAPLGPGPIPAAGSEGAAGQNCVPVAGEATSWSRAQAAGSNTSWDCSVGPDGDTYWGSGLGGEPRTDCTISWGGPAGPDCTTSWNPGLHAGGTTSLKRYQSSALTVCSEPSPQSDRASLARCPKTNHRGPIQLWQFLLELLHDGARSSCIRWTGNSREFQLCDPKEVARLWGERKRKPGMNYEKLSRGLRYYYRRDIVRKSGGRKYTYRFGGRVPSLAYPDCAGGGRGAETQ
As to conditions: protein: recombinant; tags: N-terminal GST; dsDNA, one strand shown. In a few lines: as §1

In the next experiment the target is T5, ELF3 (Homo sapiens, UniProt P78545 1-371).
T5 sequence: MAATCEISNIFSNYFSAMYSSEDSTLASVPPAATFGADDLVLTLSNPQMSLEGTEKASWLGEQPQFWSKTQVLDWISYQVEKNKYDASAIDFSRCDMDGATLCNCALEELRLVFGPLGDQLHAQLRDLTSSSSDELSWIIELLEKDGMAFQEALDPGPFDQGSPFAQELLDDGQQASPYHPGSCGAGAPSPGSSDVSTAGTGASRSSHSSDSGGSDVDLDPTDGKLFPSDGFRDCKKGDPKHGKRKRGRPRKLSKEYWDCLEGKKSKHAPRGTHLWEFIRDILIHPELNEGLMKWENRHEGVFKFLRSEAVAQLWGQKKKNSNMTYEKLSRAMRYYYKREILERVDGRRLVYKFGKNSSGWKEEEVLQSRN
To be noted: protein: recombinant; tags: N-terminal GST; dsDNA, one strand shown. The procedure, abridged: as §1

Another experiment concerns the target CRX (Homo sapiens, UniProt O43186 1-299). To be noted: protein: recombinant; tags: N-terminal GST; dsDNA, one strand shown. The procedure, abridged: as §1
A further experiment concerns the target ETV1 (Homo sapiens, UniProt P50549 1-477). As to conditions: protein: recombinant; tags: N-terminal GST; dsDNA, one strand shown. The procedure, abridged:
as §1

Another experiment addresses T6, ERF (Homo sapiens, UniProt P50548 1-548).
T6 sequence: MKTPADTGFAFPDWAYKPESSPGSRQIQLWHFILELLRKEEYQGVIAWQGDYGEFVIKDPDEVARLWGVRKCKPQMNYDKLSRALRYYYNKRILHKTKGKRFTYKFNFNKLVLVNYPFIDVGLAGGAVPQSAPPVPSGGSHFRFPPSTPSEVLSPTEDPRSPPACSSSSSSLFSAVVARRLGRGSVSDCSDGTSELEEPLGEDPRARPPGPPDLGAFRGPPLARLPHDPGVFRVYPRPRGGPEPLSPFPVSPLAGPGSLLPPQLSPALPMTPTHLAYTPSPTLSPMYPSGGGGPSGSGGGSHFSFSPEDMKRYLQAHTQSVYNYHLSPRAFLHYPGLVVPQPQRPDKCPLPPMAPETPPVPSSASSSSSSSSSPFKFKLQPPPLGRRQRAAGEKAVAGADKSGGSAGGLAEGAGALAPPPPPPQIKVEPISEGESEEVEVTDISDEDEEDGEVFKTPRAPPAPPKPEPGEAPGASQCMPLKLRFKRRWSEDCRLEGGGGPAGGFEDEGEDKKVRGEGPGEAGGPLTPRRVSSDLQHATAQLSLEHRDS
To be noted: protein: recombinant; tags: N-terminal GST; dsDNA, one strand shown. The procedure, abridged:
as §1

The target of a further experiment is T7, ETV3L (Homo sapiens, UniProt Q6ZN32 1-361).
T7 sequence: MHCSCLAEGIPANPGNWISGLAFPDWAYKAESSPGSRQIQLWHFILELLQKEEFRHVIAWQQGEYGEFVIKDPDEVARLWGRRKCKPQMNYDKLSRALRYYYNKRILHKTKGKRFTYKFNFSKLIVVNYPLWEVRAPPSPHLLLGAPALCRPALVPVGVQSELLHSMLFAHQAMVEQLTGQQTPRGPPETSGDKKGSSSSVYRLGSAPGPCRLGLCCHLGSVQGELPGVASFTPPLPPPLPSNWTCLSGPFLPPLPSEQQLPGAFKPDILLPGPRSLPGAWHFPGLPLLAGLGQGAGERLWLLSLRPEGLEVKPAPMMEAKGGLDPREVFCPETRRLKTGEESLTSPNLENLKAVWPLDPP
As to conditions: protein: recombinant; tags: N-terminal GST; dsDNA, one strand shown. The procedure, abridged:
as §1

A further experiment deals with T8, ETS2 (Homo sapiens, UniProt P15036 1-469).
T8 sequence: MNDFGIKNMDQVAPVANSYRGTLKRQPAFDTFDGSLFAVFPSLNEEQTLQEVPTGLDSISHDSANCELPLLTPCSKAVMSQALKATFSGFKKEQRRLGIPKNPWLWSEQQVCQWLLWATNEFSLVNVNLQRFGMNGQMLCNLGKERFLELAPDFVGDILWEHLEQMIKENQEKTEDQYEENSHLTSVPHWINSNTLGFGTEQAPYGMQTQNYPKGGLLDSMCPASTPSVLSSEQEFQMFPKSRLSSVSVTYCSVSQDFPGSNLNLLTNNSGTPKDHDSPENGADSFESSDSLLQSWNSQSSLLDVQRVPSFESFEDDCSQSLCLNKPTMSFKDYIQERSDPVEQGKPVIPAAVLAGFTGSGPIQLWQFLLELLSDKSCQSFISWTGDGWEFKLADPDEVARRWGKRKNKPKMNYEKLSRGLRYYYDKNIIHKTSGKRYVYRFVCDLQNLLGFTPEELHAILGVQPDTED
As to conditions: protein: recombinant; tags: N-terminal GST; dsDNA, one strand shown. In a few lines:
as §1

A further experiment has as its target T9, SPDEF (Homo sapiens, UniProt O95238 1-335).
T9 sequence: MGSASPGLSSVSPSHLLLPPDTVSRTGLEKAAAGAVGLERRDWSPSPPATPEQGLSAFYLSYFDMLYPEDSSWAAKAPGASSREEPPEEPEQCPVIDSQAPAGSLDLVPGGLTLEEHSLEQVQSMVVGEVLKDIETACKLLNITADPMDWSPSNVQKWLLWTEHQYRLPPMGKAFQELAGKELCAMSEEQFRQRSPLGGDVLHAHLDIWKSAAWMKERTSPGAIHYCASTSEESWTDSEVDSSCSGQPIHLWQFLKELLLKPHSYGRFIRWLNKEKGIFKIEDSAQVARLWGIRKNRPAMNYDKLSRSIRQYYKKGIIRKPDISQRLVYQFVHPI
As to conditions: protein: recombinant; tags: N-terminal GST; dsDNA, one strand shown. The procedure, abridged: as §1

A further experiment addresses T10, ETV7 (Homo sapiens, UniProt Q9Y603 1-341).
T10 sequence: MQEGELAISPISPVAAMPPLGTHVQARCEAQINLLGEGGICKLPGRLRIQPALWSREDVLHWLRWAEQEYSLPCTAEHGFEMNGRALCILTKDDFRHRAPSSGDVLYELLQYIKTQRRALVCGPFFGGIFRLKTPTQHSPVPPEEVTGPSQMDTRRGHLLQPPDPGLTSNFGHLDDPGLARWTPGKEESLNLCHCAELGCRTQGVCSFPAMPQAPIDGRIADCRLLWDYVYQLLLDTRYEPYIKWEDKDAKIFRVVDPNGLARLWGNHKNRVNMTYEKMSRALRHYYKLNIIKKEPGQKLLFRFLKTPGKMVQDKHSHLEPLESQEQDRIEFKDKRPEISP
As to conditions: protein: recombinant; tags: N-terminal GST; dsDNA, one strand shown. The procedure, abridged: as §1

The next experiment addresses T11, ELF5 (Homo sapiens, UniProt Q9UKW6-2 1-255).
T11 sequence: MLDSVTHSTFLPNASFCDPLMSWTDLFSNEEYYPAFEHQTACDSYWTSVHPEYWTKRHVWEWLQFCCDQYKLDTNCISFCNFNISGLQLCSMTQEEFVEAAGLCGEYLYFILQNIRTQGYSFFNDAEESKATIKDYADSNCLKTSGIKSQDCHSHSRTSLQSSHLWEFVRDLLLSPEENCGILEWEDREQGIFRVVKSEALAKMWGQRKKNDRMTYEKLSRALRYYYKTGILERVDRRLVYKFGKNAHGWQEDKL
To be noted: protein: recombinant; tags: N-terminal GST; dsDNA, one strand shown. The procedure, abridged:
as §1

The target of a further experiment is T12, ETV3 (Homo sapiens, UniProt P41162-2 1-143).
T12 sequence: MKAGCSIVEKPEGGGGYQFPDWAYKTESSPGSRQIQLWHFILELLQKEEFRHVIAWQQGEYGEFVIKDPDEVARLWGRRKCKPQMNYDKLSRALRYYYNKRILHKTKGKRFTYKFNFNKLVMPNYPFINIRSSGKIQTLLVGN
To be noted: protein: recombinant; tags: N-terminal GST; dsDNA, one strand shown. In a few lines:
as §1

A further experiment addresses ETV6 (Homo sapiens, UniProt P41212 1-452). To be noted: protein: recombinant; tags: N-terminal GST; dsDNA, one strand shown. The procedure, abridged: as §1

Chain of CRX (O43186 whole entry): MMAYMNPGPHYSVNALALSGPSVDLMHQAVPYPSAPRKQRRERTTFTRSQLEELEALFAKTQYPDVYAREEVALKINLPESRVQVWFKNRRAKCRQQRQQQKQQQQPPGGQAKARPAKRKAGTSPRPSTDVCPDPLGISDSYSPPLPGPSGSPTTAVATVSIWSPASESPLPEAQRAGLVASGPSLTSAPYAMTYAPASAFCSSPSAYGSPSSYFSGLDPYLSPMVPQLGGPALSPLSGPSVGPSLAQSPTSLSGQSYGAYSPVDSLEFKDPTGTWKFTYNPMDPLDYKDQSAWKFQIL
Chain of ELF4 (Q99607 whole entry): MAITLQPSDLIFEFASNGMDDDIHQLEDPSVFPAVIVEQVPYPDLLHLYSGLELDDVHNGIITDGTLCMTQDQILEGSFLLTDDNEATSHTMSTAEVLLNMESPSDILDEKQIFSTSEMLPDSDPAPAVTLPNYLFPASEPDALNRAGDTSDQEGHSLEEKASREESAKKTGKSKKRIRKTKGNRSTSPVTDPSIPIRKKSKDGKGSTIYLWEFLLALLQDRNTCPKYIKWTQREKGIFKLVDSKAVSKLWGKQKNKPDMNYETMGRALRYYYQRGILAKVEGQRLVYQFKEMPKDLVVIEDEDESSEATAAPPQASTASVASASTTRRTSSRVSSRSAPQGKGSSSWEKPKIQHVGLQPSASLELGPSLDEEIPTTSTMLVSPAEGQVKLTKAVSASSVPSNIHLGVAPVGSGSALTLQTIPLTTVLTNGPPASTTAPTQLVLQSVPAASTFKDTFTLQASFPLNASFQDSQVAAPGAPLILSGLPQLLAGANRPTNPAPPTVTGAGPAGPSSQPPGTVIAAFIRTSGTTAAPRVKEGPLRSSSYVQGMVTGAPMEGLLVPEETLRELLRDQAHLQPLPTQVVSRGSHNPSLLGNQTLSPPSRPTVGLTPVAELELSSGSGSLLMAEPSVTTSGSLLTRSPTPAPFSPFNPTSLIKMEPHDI
Chain of ETV6 (P41212 whole entry): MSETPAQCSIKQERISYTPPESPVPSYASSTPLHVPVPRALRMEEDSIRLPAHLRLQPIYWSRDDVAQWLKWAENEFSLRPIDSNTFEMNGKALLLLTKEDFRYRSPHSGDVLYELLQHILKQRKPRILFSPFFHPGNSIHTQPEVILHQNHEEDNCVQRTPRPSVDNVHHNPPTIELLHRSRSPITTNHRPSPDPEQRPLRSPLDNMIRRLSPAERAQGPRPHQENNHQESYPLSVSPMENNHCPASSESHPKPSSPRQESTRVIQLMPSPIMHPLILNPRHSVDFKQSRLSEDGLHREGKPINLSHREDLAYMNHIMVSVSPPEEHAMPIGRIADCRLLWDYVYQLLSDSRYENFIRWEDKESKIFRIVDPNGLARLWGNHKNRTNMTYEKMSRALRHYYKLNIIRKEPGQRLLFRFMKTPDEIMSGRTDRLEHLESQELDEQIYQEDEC
Chain of HSF1 (Q00613 whole entry): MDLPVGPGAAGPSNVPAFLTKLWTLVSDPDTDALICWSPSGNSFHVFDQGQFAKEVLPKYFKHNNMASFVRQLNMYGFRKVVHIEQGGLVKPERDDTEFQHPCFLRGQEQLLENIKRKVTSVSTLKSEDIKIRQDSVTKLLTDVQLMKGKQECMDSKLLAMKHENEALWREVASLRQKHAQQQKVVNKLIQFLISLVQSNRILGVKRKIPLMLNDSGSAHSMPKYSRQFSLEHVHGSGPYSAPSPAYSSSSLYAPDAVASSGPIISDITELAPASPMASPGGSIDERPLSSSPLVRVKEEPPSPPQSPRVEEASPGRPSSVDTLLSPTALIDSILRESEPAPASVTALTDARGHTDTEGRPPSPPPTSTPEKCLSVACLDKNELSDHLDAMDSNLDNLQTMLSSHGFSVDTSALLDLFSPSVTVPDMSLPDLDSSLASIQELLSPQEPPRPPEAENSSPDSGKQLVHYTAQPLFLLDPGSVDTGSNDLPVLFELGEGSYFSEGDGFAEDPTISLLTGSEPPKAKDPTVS
Chain of ETV1 (P50549 whole entry): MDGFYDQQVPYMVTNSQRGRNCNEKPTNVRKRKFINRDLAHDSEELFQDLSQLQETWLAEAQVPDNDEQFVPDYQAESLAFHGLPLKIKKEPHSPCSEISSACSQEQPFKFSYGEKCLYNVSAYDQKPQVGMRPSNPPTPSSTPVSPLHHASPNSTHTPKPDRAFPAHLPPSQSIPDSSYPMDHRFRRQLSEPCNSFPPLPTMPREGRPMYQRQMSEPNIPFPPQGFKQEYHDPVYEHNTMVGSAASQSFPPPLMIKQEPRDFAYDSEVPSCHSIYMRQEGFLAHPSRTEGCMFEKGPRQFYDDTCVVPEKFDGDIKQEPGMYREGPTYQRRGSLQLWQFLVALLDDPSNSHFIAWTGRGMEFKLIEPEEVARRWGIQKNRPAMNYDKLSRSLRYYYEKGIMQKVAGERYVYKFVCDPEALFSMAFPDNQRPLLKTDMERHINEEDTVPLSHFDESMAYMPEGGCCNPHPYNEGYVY

Regarding AACCTC, the binding signal is 1.18 fold enrichment (6-mer frequency, TF over GST control) with FEV; 1.22 fold enrichment (6-mer frequency, TF over GST control) with ETV5; 1.17 fold enrichment (6-mer frequency, TF over GST control) in the experiment with HSF1; 1.4 fold enrichment (6-mer frequency, TF over GST control) with SPIC; 1.2 fold enrichment (6-mer frequency, TF over GST control) with ELF4; 1.26 fold enrichment (6-mer frequency, TF over GST control) with ELK4. In addition, the binding signal is 1.32 fold enrichment (6-mer frequency, TF over GST control) with ETV2; 1.28 fold enrichment (6-mer frequency, TF over GST control) in the experiment with ELF3; 1.11 fold enrichment (6-mer frequency, TF over GST control) with CRX; 1.24 fold enrichment (6-mer frequency, TF over GST control) with ETV1; 1.26 fold enrichment (6-mer frequency, TF over GST control) in the experiment with ERF; 1.24 fold enrichment (6-mer frequency, TF over GST control) with ETV3L. Also, the binding signal with ETS2 is 1.18 fold enrichment (6-mer frequency, TF over GST control); in the experiment with SPDEF it was 1.07 fold enrichment (6-mer frequency, TF over GST control); with ETV7, 1.26 fold enrichment (6-mer frequency, TF over GST control); with ELF5, 1.17 fold enrichment (6-mer frequency, TF over GST control); with ETV3, 1.2 fold enrichment (6-mer frequency, TF over GST control); with ETV6, 1.16 fold enrichment (6-mer frequency, TF over GST control).
